Results published in ChEMBL document CHEMBL3988442, “University of Dundee, Small-Polar-MMV Screening Library” (2021).
Screen size: about 48,000 compounds; about 13,000 (27%) showed an effect of 50% or more. Some of the results follow.

Tested on: Wolbachia pipientis
Test: Anti-Wolbachia Cell-Based Screen
Format: functional
Design: scale not given: in the data most compounds retested in dose-response had high values
Settings: 5 µM

Structure (SMILES) | Percent Effect [%]
CCCc1nc(C)c(C(=O)NCc2ccc(C)n2C)s1 | 17.26
CC(CNC(=O)c1cc(-n2cccn2)ccn1)Cn1ccnc1 (configuration not stated) | -5.602
COC(=O)c1sccc1CN1CCN(C(=O)c2ccc(C)o2)CC1 | -11.02
CCOc1nc2cnccc2n(CC(=O)Nc2ccccc2OC)c1=O | 90.9
c1cc(CN2CCc3c(CN4CCCC4)n[nH]c3C2)ccn1 | -1.373
Cc1nc(C)c(CC(=O)N2CCC(c3ccn4nccc4n3)CC2)s1 | 148.4
Clc1ccccc1CCn1ccnc1-c1cn(C2CCNCC2)nn1 | 101.1
CN(Cc1ccccn1)C(=O)c1ccc2c(c1O)OC(C)(C)C2 | -37.36
Cc1cc(NC(=O)CNc2ccc(Br)cc2F)on1 | -13.69
COc1cccc2c1OCC(CNC(=O)CNC(N)=O)C2 (configuration not stated) | -0.3476
C[C@@H]1CN(Cc2cc(C3CCCCC3)no2)CC[C@]1(C)O | 4.197
Cn1ccc(CN2CCC(CN3CCOCC3)CC2)cc1=O | 93.59
COC(=O)c1sccc1S(=O)(=O)N1CCC(Oc2cccnn2)CC1 | 13.23
COc1cc(OC)c(-n2nnc(C(=O)O)c2C)cc1Cl | -3.799
CC(=O)N[C@@H](CC(C)C)C(=O)N1CCC(n2cc(C(C)(C)N)nn2)CC1 | 10.18
Clc1snnc1CN1CCCC(Cn2cncn2)C1 (configuration not stated) | 3.779
O=C(NCC1CCOC1)c1cc(-c2ccccc2Cl)[nH]n1 (configuration not stated) | -16.18
CCC(C)N(Cc1ccsc1)C(=O)c1ccc(CO)cc1 (configuration not stated) | 113.9
CC(CN1CCOCC1)NC1CCN(Cc2cccc(O)c2)CC1 (configuration not stated) | -2.88
Cn1ccc(C(=O)N2CCCC(Cc3cnc4ccccc4c3)C2)n1 (configuration not stated) | 126.8
CCOc1ccc(C(C)Nc2ncnc3c2CCNC3)cc1OCC (configuration not stated) | -5.441
Cc1noc2nc(C3CC3)c(Cl)c(C(=O)O)c12 | 111.5

Structure (SMILES) | Percent Effect [%]
CNc1nccc(C2CCCCN2Cc2cnn3cccnc23)n1 (configuration not stated) | 117.1
COc1ccccc1CN1CC[C@H]2C[C@@H](C(=O)N3CCCC3)O[C@H]2C1.O=C(O)C(F)(F)F | 2.639
CCc1nc(CCNc2ncccn2)sc1C | -26.63
Cn1ccc(C(=O)NCc2ccc(Cn3ccnc3)cc2)cc1=O | -4.475
Cc1cc(F)ccc1NS(=O)(=O)c1cc2c(c(C(=O)O)c1)OCCO2 | 118
COc1ccc(N)c(N2CCN(C(C)=O)CC2)n1 | -3.558
c1cn(CCc2c[nH]cn2)c(-c2cc(CN3CCCC3)cs2)n1 | -0.5916
CC(C)c1nnc2n1CCN(C(=O)c1ccc(CN(C)C)cc1)C2 | -8.921
CN(C)Cc1csc(-c2nccn2CCc2cccnc2)c1 | -6.294
Cc1nnsc1CN(C)Cc1ccc(C(=O)Nc2sccc2C#N)cc1 | -8.441
Cc1cc(CN2CCN(C(=O)c3sccc3C(C)C)CC2)no1 | -0.2452
CCc1nnc2n1CCN(C(=O)C(C)COCc1ccccc1)C2 (configuration not stated) | 5.124
CCCS(=O)(=O)N1CCC2(CCCC(=O)N2C)CC1 | -27.87
Cc1cc(CNC(=O)N2CCN(C(C)c3cccnc3)CC2)c(C)o1 (configuration not stated) | -1.868
CCn1c(C2CCCN(Cc3cc(OC)cc(OC)c3)C2)nn(C)c1=O (configuration not stated) | -1.28
CCCNC(=O)N1CCc2ccc(S(=O)(=O)N3CCOCC3)cc2C1 | -14.34
O=C1C(Nc2ccc3nccnc3n2)CCN1c1ccccc1 (configuration not stated) | 8.259
CCc1ccc(CN2CC[C@H]3[C@H]2CC(=O)N3Cc2cccc(C)n2)o1.O=C(O)C(F)(F)F.O=C(O)C(F)(F)F | 105.5
CN1CCCC2(CCN(C(=O)Cc3cc4c(cc3Cl)OCCO4)C2)C1=O (configuration not stated) | -11.77
CCc1nccn1C1CCCN(C(=O)c2ccc(-n3ccnc3)cc2)C1 (configuration not stated) | 94.46
CC(=O)c1ccc(N2CCCC(CO)(Cc3ccccc3F)C2)nc1 (configuration not stated) | -130
Cc1nc(C(=O)N2CCC(Cc3cnc4[nH]ccc4c3)C2)co1 (configuration not stated) | -2.794

Structure (SMILES) | Percent Effect [%]
COc1cncc(N2CCN(Cc3ccco3)CC2)n1 | -6.733
Cc1nc(CNCc2ccc(N3CCC(CO)CC3)nc2)cs1 | -0.2455
CNC(=O)c1cnc2c(C)csc2c1 | 142.5
Cc1nsc(N2CCN(CC(=O)NCc3cccnc3)CC2)n1 | 1.2
CC(C)C(=O)N(C)Cc1nnc2n1CCCCC2 | 6.475
CNc1cc2c(nn1)CCN(C(=O)c1coc(Br)c1)C2 | 117.2
CN(Cc1cnccn1)c1cncc(Br)c1 | 109.1
O=C(O)c1ccccc1-c1ccc(CN2CCOCC2)cn1 | 106.2
CCC(=O)Nc1ccccc1Sc1nc(Br)nn1C | 107.5
CC(C#N)CSc1ccccc1NCC(=O)Nc1ccc(F)cc1 (configuration not stated) | -2.506
O=C(NCCCNc1ccccn1)NCC1CCS(=O)(=O)C1 (configuration not stated) | 10.33
CC(=O)CC(C)(C)NC(=O)CCN(C)Cc1ccc(Cl)s1 | 13.53
O=C(NCc1ccccc1CN1CCOCC1)Nc1nncs1 | 33.23
Cc1nnc(CN2CCOC(c3ccc(Cl)c(Cl)c3)C2)o1 (configuration not stated) | 7.568
CN1CCCC(c2cccc(Cc3ccccc3Cl)n2)C1 (configuration not stated) | -5.601
CN(C)CCN1C(=O)CCC12CCCN(C(=O)CC1CC1)CC2 (configuration not stated) | 109.9
O=C1NCCCCC1NS(=O)(=O)N1CCCCC1 (configuration not stated) | 30.79
Cc1nc(CN(C)C2CCN(CCCc3ccccc3)C2)no1 (configuration not stated) | 119.3
c1cnnc(NCC2CN(CCn3cncn3)CCO2)c1 (configuration not stated) | -18.76
O=C(NCCN1CCOC1=O)c1cnc(-c2cccnc2)nc1 | 103
CN1CCOCC12CCN(Cc1nccs1)CC2 | 7.326
O=C(c1scc2c1OCCO2)N1CCN(Cc2cccc(F)c2)CC1 | -25.63

Structure (SMILES) | Percent Effect [%]
COC(=O)c1ccc(C2CC(=O)Oc3cc(C)[nH]c(=O)c32)cc1 (configuration not stated) | -3.935
CCOc1ccc(C(=O)N2CCCC2c2c(C)nn(C)c2Cl)cn1 (configuration not stated) | 128
COc1cc(F)ccc1N(C)Cc1ccncc1 | -8.772
CCc1nc(C(=O)N2CCN(CCc3ccc(OC)cc3)CC2)c[nH]1 | -9.12
O=C1NCC[C@]12CN(Cc1ccsc1)C[C@H]2c1ccccc1 | 6.958
Cc1ccc(C2(C(=O)N3CCC(n4cc(C(C)O)nn4)CC3)CC2)cc1 (configuration not stated) | -9.43
Cc1nn(C)c(C)c1-c1cnc(CC2CCNCC2)cn1 | 154.2
COc1cccc(-c2noc(C3CCN(CC4CCCCC4)C3)n2)c1.Cl (configuration not stated) | 96.8
OCCc1cc(CC2(NCc3ccc(C(F)(F)F)cc3)COC2)no1 | 1.711
O=C(O)C(F)(F)F.O=C(O)C(F)(F)F.c1cncc(COCC2CC[C@H]3[C@H](CCN3CC3CCOCC3)O2)c1 (some centres not stated) | -3.08
Cc1cc(C)c2nc(CN3CCC(N4CCOC4=O)CC3)cc(O)c2c1 | -3.092
Cc1ccc(CC(=O)N2CCOC(c3ncc(CN(C)C)[nH]3)C2)s1 (configuration not stated) | 104.7
COc1cccc(CCC(=O)N2CCCC(n3cc(C)cn3)C2)c1 (configuration not stated) | -1.259
Fc1cccnc1Oc1cc(F)c(CN2CCCC2)c(Cl)c1 | 96.1
COc1ncccc1-c1cc(C(N)=O)ccn1 | 12.1
CS(=O)(=O)N1C[C@H](NC(=O)c2ccno2)[C@@H]2OCCC[C@@H]21 | 97.34
Cc1nnc(CN(C)Cc2ccc(C(=O)Nc3sccc3C#N)cc2)o1 | 8.936
CC(=O)N1C[C@H]2CN(CC3CC3)C(=O)[C@H]2C1 | -8.606
CC(=O)Nc1ncc(S(=O)(=O)N2CCCC(C)C2)s1 (configuration not stated) | -1.419
CO[C@H]1CN(Cc2cc(F)ccc2F)CC[C@@]12CCCO2 | 118.4
O=C(Nc1nnc(C2CC2)s1)NC1CCOc2ccccc21 (configuration not stated) | -5.522
COc1ccc(-c2cccc(-c3ccn(CCN(C)C)n3)c2)nn1 | -17.53

Structure (SMILES) | Percent Effect [%]
COCCN1CCCC(CCCc2ccccn2)(C(N)=O)C1 (configuration not stated) | 100.6
CCN(CC)Cc1cnc2n1CCN(C1CCOC1)CC2 (configuration not stated) | -1.376
CCn1cc(CN(C)S(=O)(=O)c2cnn(CC)c2C)c(C)n1 | -1.191
COc1cc2c(cc1CNCc1cccnc1OC)OC(C)C2 (configuration not stated) | 4.577
CC(C)CN1CCC(C(=O)NCCNC(=O)c2ccco2)CC1 | -4.338
CS(=O)(=O)N1CCC2(CCN(C(=O)c3cccs3)CC2)CC1 | 95.21
O=C(c1cc(-c2cn[nH]c2)nc2ccc(F)cc12)N1CCSCC1 | 9.042
CC(C(=O)N1CCCN(c2ccc(C#N)cc2)CC1)n1ccnc1 (configuration not stated) | -8.735
Cc1nc(C)c(C)c(NCCSc2ccccn2)n1 | -2.821
Cn1cc(C2CC3(CCN(C(=O)c4cccs4)CC3)NC2=O)cn1 (configuration not stated) | 3.208
Cc1noc(C)c1CCCNC(=O)C1CCN(C(=O)C2CC2)CC1 | 11.33
CN(C(=O)c1cccnc1OCC(F)F)c1ccc2c(c1)CCO2 | -7.463
Cc1ncc(CN(C)C(=O)Nc2ccc(CN3CCOC3=O)cc2)s1 | 8.802
CC(=O)N1CC(C)CN(C(=O)c2cscn2)c2ccccc21 (configuration not stated) | 95.98
COc1cccc(CNc2c(C)nn(C(C)C)c2C)c1.Cl | -5.673
CC(C)N(C)Cc1nnc2n1CCCN(c1ncccn1)C2.O=C(O)C(F)(F)F | 99.37
CCN(Cc1noc(CC(C)C)n1)Cc1ccccc1C(=O)O | 3.594
CC(c1ccc(F)c(F)c1)N(C)CCS(=O)(=O)CCC(N)=O (configuration not stated) | 2.944
Cn1cnc(S(=O)(=O)N2C[C@H](OCC3CC3)[C@H]3OCCC[C@H]32)c1.O=C(O)C(F)(F)F | -7.803
